Assay results taken from PubChem BioAssay AID1159580 (chemical genetic matrix, 2015).
About 2,000 (36%) of roughly 5,500 compounds were called active. Not shown: some 18% with an inconclusive outcome. Cut-off read from the data, not from the text of the source: active = normalized growth mostly below about 0.91 (no sharp cut-off); inconclusive = no clear call, values can overlap the other calls; inactive = mostly above about 0.92. The list shows a part of the results.

Assay: chemical genetic growth profiling, strain panel (AID 1159580);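 note: tested at 20 µM; growth read once vehicle control cultures reached saturation at 30 °C; 1 = growth at the plate median or of vehicle wells; lower values mean less growth of the strain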
Conditions: growth OD
[1] = S. cerevisiae deletion strains, locus YAL013W, strain DEP1, hits give low values
[2] = S. cerevisiae deletion strains, locus YBR229C, strain ROT2, hits give low values
[3] = S. cerevisiae deletion strains, locus YDL101C, strain DUN1, hits give low values
[4] = S. cerevisiae deletion strains, locus YDR150W, strain NUM1, hits give low values
[5] = S. cerevisiae deletion strains, locus YEL061C, strain CIN8, hits give low values
[6] = S. cerevisiae deletion strains, locus YGR078C, strain PAC10, hits give low values
[7] = S. cerevisiae deletion strains, locus YHR030C, strain SLT2, hits give low values
[8] = S. cerevisiae deletion strains, locus YHR087W, strain rtc3, hits give low values
[9] = S. cerevisiae deletion strains, locus YJR043C, strain POL32, hits give low values
[10] = S. cerevisiae deletion strains, locus YJR075W, strain HOC1, hits give low values
[11] = S. cerevisiae deletion strains, locus YLR039C, strain RIC1, hits give low values
[12] = S. cerevisiae deletion strains, locus YLR058C, strain SHM2 (second series), hits give low values
[13] = S. cerevisiae deletion strains, locus YLR085C, strain ARP6, hits give low values
[14] = S. cerevisiae deletion strains, locus YLR262C, strain YPT6, hits give low values
[15] = S. cerevisiae deletion strains, locus YML094W, strain GIM5, hits give low values
[16] = S. cerevisiae deletion strains, locus YMR219W, strain ESC1, hits give low values
[17] = S. cerevisiae deletion strains, locus YMR263W, strain SAP30, hits give low values
[18] = S. cerevisiae deletion strains, locus YNL153C, strain GIM3, hits give low values
[19] = S. cerevisiae deletion strains, locus YNL298W, strain CLA4 (second series), hits give low values
[20] = S. cerevisiae deletion strains, locus YNL322C, strain KRE1, hits give low values
[21] = S. cerevisiae deletion strains, locus YNR030W, strain Alg12, hits give low values
[22] = S. cerevisiae deletion strains, locus YPL055C, strain LGE1, hits give low values
[23] = S. cerevisiae deletion strains, locus YPL241C, strain CIN2, hits give low values
[24] = S. cerevisiae deletion strains, locus YPR135W, strain CTF4, hits give low values
[25] = S. cerevisiae strains, strain wild type, hits give low values
[26] = S. cerevisiae deletion strains, locus YAR019C, strain CDC15, hits give low values
[27] = S. cerevisiae deletion strains, locus YBL105C, strain PKC1, hits give low values
[28] = S. cerevisiae deletion strains, locus YBR135W, strain CKS1, hits give low values
[29] = S. cerevisiae deletion strains, locus YBR136W, strain MEC1, hits give low values
[30] = S. cerevisiae deletion strains, locus YBR160W, strain CDC28, hits give low values
[31] = S. cerevisiae deletion strains, locus YDL017W, strain CDC7, hits give low values
[32] = S. cerevisiae deletion strains, locus YDL028C, strain MPS1, hits give low values
[33] = S. cerevisiae deletion strains, locus YDL108W, strain KIN28, hits give low values
[34] = S. cerevisiae deletion strains, locus YDL132W, strain cdc53, hits give low values
[35] = S. cerevisiae deletion strains, locus YDL214C, strain PRR2, hits give low values
[36] = S. cerevisiae deletion strains, locus YDR052C, strain DBF4, hits give low values
[37] = S. cerevisiae deletion strains, locus YDR054C, strain cdc34, hits give low values
[38] = S. cerevisiae deletion strains, locus YDR226W, strain ADK1, hits give low values
[39] = S. cerevisiae deletion strains, locus YDR477W, strain SNF1, hits give low values
[40] = S. cerevisiae deletion strains, locus YER123W, strain YCK3, hits give low values
[41] = S. cerevisiae deletion strains, locus YER133W, strain GLC7, hits give low values
[42] = S. cerevisiae deletion strains, locus YFL009W, strain cdc4, hits give low values
[43] = S. cerevisiae deletion strains, locus YFL029C, strain CAK1, hits give low values
[44] = S. cerevisiae deletion strains, locus YFR003C, strain YPI1, hits give low values
[45] = S. cerevisiae deletion strains, locus YFR019W, strain FAB1, hits give low values
[46] = S. cerevisiae deletion strains, locus YFR028C, strain CDC14, hits give low values
[47] = S. cerevisiae deletion strains, locus YGR040W, strain KSS1, hits give low values
[48] = S. cerevisiae deletion strains, locus YGR052W, strain FMP48, hits give low values
[49] = S. cerevisiae deletion strains, locus YGR092W, strain DBF2, hits give low values
[50] = S. cerevisiae deletion strains, locus YHR079C, strain IRE1, hits give low values
[51] = S. cerevisiae deletion strains, locus YHR082C, strain KSP1, hits give low values
[52] = S. cerevisiae deletion strains, locus YHR205W, strain SCH9, hits give low values
[53] = S. cerevisiae deletion strains, locus YIL147C, strain SLN1, hits give low values
[54] = S. cerevisiae deletion strains, locus YJL095W, strain BCK1, hits give low values
[55] = S. cerevisiae deletion strains, locus YJL128C, strain PBS2, hits give low values
[56] = S. cerevisiae deletion strains, locus YJL157C, strain FAR1, hits give low values
[57] = S. cerevisiae deletion strains, locus YJR016C, strain ILV3, hits give low values
[58] = S. cerevisiae deletion strains, locus YJR066W, strain TOR1 (second series), hits give low values
[59] = S. cerevisiae deletion strains, locus YJR066W, strain TOR1, hits give low values
[60] = S. cerevisiae deletion strains, locus YKL048C, strain ELM1, hits give low values
[61] = S. cerevisiae deletion strains, locus YKL067W, strain YNK1, hits give low values
[62] = S. cerevisiae deletion strains, locus YKL101W, strain HSL1, hits give low values
[63] = S. cerevisiae deletion strains, locus YKL193C, strain SDS22, hits give low values
[64] = S. cerevisiae deletion strains, locus YKL203C, strain TOR2, hits give low values
[65] = S. cerevisiae deletion strains, locus YLR113W, strain HOG1, hits give low values
[66] = S. cerevisiae deletion strains, locus YLR133W, strain CKI1, hits give low values
[67] = S. cerevisiae deletion strains, locus YLR403W, strain SFP1, hits give low values
[68] = S. cerevisiae deletion strains, locus YML070W, strain DAK1, hits give low values
[69] = S. cerevisiae deletion strains, locus YMR001C, strain CDC5, hits give low values
[70] = S. cerevisiae deletion strains, locus YMR205C, strain PFK2 (second series), hits give low values
[71] = S. cerevisiae deletion strains, locus YMR277W, strain FCP1, hits give low values
[72] = S. cerevisiae deletion strains, locus YNL006W, strain LST8, hits give low values
[73] = S. cerevisiae deletion strains, locus YNL020C, strain ARK1, hits give low values
[74] = S. cerevisiae deletion strains, locus YNL161W, strain CBK1, hits give low values
[75] = S. cerevisiae deletion strains, locus YNL183C, strain NPR1, hits give low values
[76] = S. cerevisiae deletion strains, locus YNL207W, strain RIO2, hits give low values
[77] = S. cerevisiae deletion strains, locus YNL222W, strain SSU72, hits give low values
[78] = S. cerevisiae deletion strains, locus YNL307C, strain MCK1 (second series), hits give low values
[79] = S. cerevisiae deletion strains, locus YOL078W, strain AVO1, hits give low values
[80] = S. cerevisiae deletion strains, locus YOL136C, strain PFK27, hits give low values
[81] = S. cerevisiae deletion strains, locus YOR061W, strain CKA2, hits give low values
[82] = S. cerevisiae deletion strains, locus YOR119C, strain RIO1, hits give low values
[83] = S. cerevisiae deletion strains, locus YOR231W, strain MKK1, hits give low values
[84] = S. cerevisiae deletion strains, locus YOR329C, strain SCD5, hits give low values
[85] = S. cerevisiae deletion strains, locus YPL031C, strain PHO85, hits give low values
[86] = S. cerevisiae deletion strains, locus YPL153C, strain RAD53, hits give low values
[87] = S. cerevisiae deletion strains, locus YPL204W, strain HRR25, hits give low values
[88] = S. cerevisiae deletion strains, locus YPL209C, strain IPL1, hits give low values
[89] = S. cerevisiae deletion strains, locus YPL256C, strain CLN2, hits give low values
[90] = S. cerevisiae deletion strains, locus YPR025C, strain CCL1, hits give low values
[91] = S. cerevisiae deletion strains, locus YPR106W, strain ISR1, hits give low values
[92] = S. cerevisiae deletion strains, locus YPR111W, strain DBF20, hits give low values
[93] = S. cerevisiae deletion strains, strain NNK1, hits give low values
[94] = S. cerevisiae deletion strains, strain TSCII, hits give low values

Measured: normalized growth

CC(=O)/C(=C\Nc1ncccn1)S(=O)(=O)c1ccc(Cl)cc1
inactive: [1] 1.01 | [2] 1 | S. cerevisiae deletion strains, locus YCL061C, strain MRC1, hits give low values 1 | [3] 1.01 | [4] 0.977 | [5] 1 | [6] 1 | S. cerevisiae deletion strains, locus YGR229C, strain SMI1, hits give low values 1 | [7] 0.822 | [8] 0.98 | S. cerevisiae deletion strains, locus YJL187C, strain SWE1, hits give low values 1 | [9] 1.05 | [10] 0.941 | [11] 0.927 | [12] 0.993 | [13] 0.918 | [14] 0.89 | [15] 0.97 | [16] 0.998 | [17] 0.987 | S. cerevisiae deletion strains, locus YNL128W, strain TEP1, hits give low values 1.01 | [18] 1.01 | [19] 0.954 | [20] 0.946 | [21] 0.975 | [22] 0.925 | [23] 0.98 | [24] 0.9 | [25] 1

CC(=O)OCc1ccc(/C=C(\C#N)S(=O)(=O)c2ccc(Cl)cc2)o1
inactive: [1] 1.01 | [2] 1.01 | [3] 1.01 | [4] 1.06 | [5] 1 | [6] 1.01 | [7] 0.923 | [8] 0.983 | [9] 1.04 | [10] 0.956 | S. cerevisiae deletion strains, locus YKL190W, strain CNB1, hits give low values 1.02 | [11] 0.992 | [12] 0.996 | [13] 0.923 | [14] 1.01 | [15] 0.993 | [16] 0.993 | [17] 1.06 | S. cerevisiae deletion strains, locus YMR307W, strain GAS1, hits give low values 0.869 | [18] 1.03 | [19] 1.01 | [20] 0.985 | [21] 0.985 | [22] 1.13 | [23] 0.98 | [24] 0.966 | [25] 1.02

Cn1cncc1S(=O)(=O)/C(C#N)=C/c1ccccc1Sc1ccc(Cl)cc1
inactive: [26] 0.987 | [27] 0.973 | [28] 0.975 | [29] 0.972 | [30] 0.983 | [31] 0.976 | [32] 0.979 | [3] 0.976 | [33] 0.979 | [34] 0.97 | [35] 0.771 | [36] 0.983 | [37] 0.982 | [38] 0.962 | [39] 0.773 | [40] 0.729 | [41] 0.786 | [42] 0.971 | [43] 0.984 | [44] 0.98 | [46] 0.969 | [47] 0.752 | [48] 0.713 | [49] 0.619 | [50] 0.668 | [52] 0.617 | [53] 0.973 | [54] 0.726 | [55] 0.944 | [56] 0.723 | [57] 0.982 | [58] 0.771 | [59] 0.678 | [60] 0.845 | [61] 0.854 | [62] 0.828 | [63] 0.976 | [64] 0.815 | [68] 0.8 | [69] 0.971 | [70] 0.829 | [71] 0.973 | [72] 0.984 | [73] 0.716 | [74] 0.978 | [75] 0.807 | [76] 0.971 | [77] 0.98 | [78] 0.681 | [79] 0.966 | [81] 0.758 | [82] 0.776 | [83] 0.794 | [84] 0.978 | [85] 0.743 | [86] 0.798 | [87] 0.699 | [88] 0.975 | [90] 0.977 | [91] 0.981 | [92] 0.962 | [93] 0.967 | [94] 0.974
active: [45] 0.75 | [7] 0.368 | [51] 0.6 | [65] 0.81 | [66] 0.73 | [67] 0.619 | [80] 0.674 | [89] 0.73

N#C/C(=N/Nc1ccccc1Cl)S(=O)(=O)c1ccc(Cl)cc1
inactive: [26] 0.976 | [27] 0.97 | [28] 0.964 | [29] 0.968 | [30] 0.969 | [31] 0.976 | [32] 0.975 | [3] 0.978 | [33] 0.977 | [34] 0.971 | [35] 0.889 | [36] 0.966 | [37] 0.966 | [38] 0.974 | [39] 0.889 | [40] 0.882 | [41] 0.909 | [42] 0.968 | [43] 0.969 | [44] 0.973 | [45] 0.859 | [46] 0.95 | [47] 0.889 | [48] 0.869 | [49] 0.715 | [7] 0.916 | [50] 0.955 | [51] 0.918 | [52] 0.866 | [53] 0.968 | [54] 0.852 | [55] 0.944 | [56] 0.909 | [57] 0.974 | [58] 0.877 | [59] 0.962 | [60] 0.886 | [61] 0.911 | [62] 0.835 | [63] 0.976 | [64] 0.943 | [65] 0.877 | [66] 0.847 | [67] 0.811 | [68] 0.883 | [69] 0.969 | [70] 0.918 | [71] 0.973 | [72] 0.979 | [73] 0.828 | [74] 0.971 | [75] 0.94 | [76] 0.954 | [77] 0.977 | [78] 0.787 | [79] 0.968 | [80] 0.832 | [81] 0.851 | [82] 0.957 | [83] 0.895 | [84] 0.979 | [85] 0.856 | [86] 0.889 | [87] 0.814 | [88] 0.975 | [89] 0.939 | [90] 0.978 | [91] 0.966 | [92] 0.961 | [93] 0.952 | [94] 0.956
